Screening results: PubChem BioAssay, several laboratories
Only some compounds are listed: those with a hit (about 6.6% of all), similar ones and a draw of the others.
FBA Mtb inh: inhibitors of M. tuberculosis fructose-bisphosphate aldolase; purified M. tuberculosis FBA, fluorescence read-out; inhibition, % at 1 µM; 360,000 tested, 2.3% active; AID 588726; in the data active = inhibition above about 27%;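 note: 0% = vehicle and 100% = reference inhibitor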
Target sequence (P9WQA3 whole entry, looked up): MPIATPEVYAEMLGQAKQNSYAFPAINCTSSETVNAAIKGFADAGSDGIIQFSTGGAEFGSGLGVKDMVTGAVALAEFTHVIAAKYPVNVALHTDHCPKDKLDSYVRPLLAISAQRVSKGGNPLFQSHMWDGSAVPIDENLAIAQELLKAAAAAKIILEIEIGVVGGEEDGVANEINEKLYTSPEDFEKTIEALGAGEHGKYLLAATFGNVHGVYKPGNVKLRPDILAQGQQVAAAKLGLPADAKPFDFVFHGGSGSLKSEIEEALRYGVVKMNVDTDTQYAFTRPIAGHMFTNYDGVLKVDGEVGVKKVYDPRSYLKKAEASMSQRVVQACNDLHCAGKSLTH
Bead autofluor: counter-screen for toxin protease inhibitors: compound fluorescence | compound autofluorescence counterscreen, microsphere flow cytometry; stronger effect = higher value | fluorescence intensity (concentration not given with the values) | 360,000 tested, 3.1% active; in the data active = fluorescence intensity above about 16000; inconclusive = no clear call, values can overlap the other calls
BoNT F protease: inhibitors of Botulinum neurotoxin F light chain protease; Multiplex microsphere protease cleavage assay, flow cytometry; AID 588497; inhibition, % at 10 µM; 360,000 tested, 0.22% active; in the data active = inhibition above about 35%, passing the limit was not always enough; inconclusive = no clear call, values can overlap the other calls; note: plate controls were buffer without enzyme for full effect and enzyme alone for no effect
BoNT-A LC inh2: blocks Botulinum neurotoxin A light chain protease; inhibition, % at 10 µM; multiplex microsphere protease substrate cleavage, flow cytometry; 360,000 tested, 0.17% active; note: plate controls were buffer without enzyme for full effect and enzyme alone for no effect
Anthrax LF inh2: anthrax lethal factor protease inhibition | P15917 | multiplex microsphere protease cleavage assay, LF | inhibition, % at 10 µM | 360,000 tested, 0.12% active; note: plate controls were buffer without enzyme for full effect and enzyme alone for no effect
GDH-TPI inh: inhibits GDH-TPI coupling enzymes, artifact for Mtb FBA screen; GDH-TPI coupled enzyme counterscreen, NADH absorbance; inhibition, % at 4.8 µM; 360,000 tested, 1.2% active; AID 588335; in the data active = inhibition above about 30%;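 note: 0% = DMSO wells and 100% = wells lacking the enzyme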
Active calls of the source: *; ? = inconclusive; . = not tested or not shown; + = active, no number. Cut-off read from the data, not from the text of the source, unless noted: active = inhibition above about 30%; inconclusive = no clear call, values can overlap the other calls; inactive = below that.

SMILES	FBA Mtb inh	Bead autofluor	BoNT F protease	BoNT-A LC inh2	Anthrax LF inh2	GDH-TPI inh
CN(CCc1ccccn1)C(=O)CCC1CCCN(C(=O)c2n[nH]c3c2CCCC3)C1 (configuration not stated)	-1	2977	2	0	7	16
Cc1cc(C(=O)N2CCC2(C)C(=O)O)nn1C(C)(C)C (configuration not stated)	0	3725	5	1	-1	3
Cc1csc(NC(=O)/C=C/c2ccco2)n1	-4	11290	-14	-1	0	33*
CCOC(=O)CC(=O)Nc1ccc(C(=O)OCC)cc1	0	4186	?	0	-4	-5
COc1ccccc1S(=O)(=O)Cc1ccc(C(=O)NCCN2CCCC2)o1	0	22371*	-3	-1	0	11
O=C(c1cc(-c2ccc3c(c2)OCO3)on1)N1CCN(c2ccccc2)CC1	-1	18888*	3	6	-6	-1
CCOC(=O)N1CCN(C(=O)CN(c2ccccc2)S(C)(=O)=O)CC1	3	4004	0	0	-7	1
CCCC(C)c1nnc(NC(=O)c2cc(C(=O)OC)cc([N+](=O)[O-])c2)s1 (configuration not stated)	-1	16199*	-2	?	0	26
O=C(O)Cc1ccc(N2N=C(c3ccccc3)CC2=O)cc1	15	4488	-14	-1	-13	.
COCCN1C=C(C(=O)OC)C(c2ccc(Cl)cc2)C(C(=O)OC)=C1	+	3973	-4	0	2	9
CCOC(=O)CSc1nnc(CNC(=O)c2cc(OCC)c(OCC)c(OCC)c2)n1C	0	23875*	-1	0	2	5
COC(=O)c1cccc(S(=O)(=O)N(Cc2ccco2)Cc2cc3ccc(OC)cc3[nH]c2=O)c1	5	24753*	-4	-4	-1	17
COc1ccc2c(C(=O)NCCCCO)c(-c3ccc(S(C)(=O)=O)cc3)sc2c1	+	3971	-4	0	1	20
COCCSc1ccccc1C(=O)NCc1ccc(S(N)(=O)=O)cc1	-1	23008*	2	?	0	4
CC(=O)Nc1ccc(SC[C@H](Cc2ccccc2)N2CC[C@@H](C(C)(C)C)CCC2=O)cc1	1	4459	-8	-1	-7	8
Cc1noc(NS(=O)(=O)c2ccc(N/C=C/C(=O)c3ccncc3)cc2)c1C	-3	16425*	0	?	-2	22
CC1CCCCN1C(=O)NC12CC3CC(CC(C3)C1)C2 (configuration not stated)	-4	22908*	2	0	0	4
COc1cc(/C=N/NC(=O)c2cccc([N+](=O)[O-])c2)ccc1O	-2	3287	-4	-1	0	16
O=C(NC(CO)(CO)CO)c1coc(=O)c(Br)c1	5	17123*	-2	-1	-2	44*
CCc1cccc(CC)c1N1C(=O)c2cc(N3CCOCC3)c([N+](=O)[O-])cc2C1=O	-3	2077	-4	0	-4	1
CCCCCCC(=O)N(O)C1CC(=O)N(c2ccc(C)cc2)C1=O (configuration not stated)	2	2106	0	30*	-53	0
O=C(CSc1nnc(CNC(=O)c2c(F)cccc2Cl)o1)NCc1ccc(F)cc1	4	5693	-2	0	-2	8
COC(=O)c1ccc(NC(=O)COc2ccc(S(=O)(=O)NC(C)(C)C)cc2)cc1	-2	4087	-10	0	-13	4
COc1ccc2nc3oc(C(=O)N4CCN(c5ccccc5F)CC4)cc3cc2c1	7	4598	-1	0	2	6
Cc1ccc(/C=N/NC(=O)c2cccnc2)o1	-1	5007	-1	-1	0	17
SMILES	FBA Mtb inh	Bead autofluor	BoNT F protease	BoNT-A LC inh2	Anthrax LF inh2	GDH-TPI inh
Cc1ccc(S(=O)(=O)N(C)C[C@@H]2OCc3cnnn3CCCC(=O)N([C@@H](C)CO)C[C@H]2C)cc1	4	2937	-3	0	-3	11
CCCCn1c(SCC(=O)OCC)nc2c1c(=O)[nH]c(=O)n2C	-1	5531	0	-1	-9	10
CCN(C(=O)CN1CCOCC1)C1(C)C(=O)c2ccccc2C1=O	-4	2390	1	-1	2	2
C=CCn1cc(C(=O)NCCOC)c(=O)c2cc(S(=O)(=O)N(CC)CC)ccc21	1	16280*	0	0	-4	16
CC(C)(C)c1ccc(Cn2ccc(-c3ccc4c(c3)OCO4)n2)cc1	-1	19826*	-1	1	-4	-2
COc1cc(OC)cc(C(=O)NNC(=O)CCc2nc3ccccc3c(=O)[nH]2)c1	2	5272	1	1	0	-2
Cc1ccc(F)c(C2C3C=CCC(c4cccc(-c5ccc(N(C)C)cc5)c4)C3C(=O)N2Cc2ccccc2)c1 (configuration not stated)	7	4507	-8	-1	4	23
CCN(CC)C(=O)c1ccccc1NC(=O)CN1C(=O)c2ccccc2S1(=O)=O	4	5672	10	1	-2	-2
CCNC(=O)C1(c2ccccc2)CCCC1	-1	3292	-3	-1	-6	-4
O=C(O)C1CCc2sc3[nH]c(=S)n(-c4ccccc4)c(=O)c3c21 (configuration not stated)	4	.	.	.	.	34*
COc1ccccc1N=c1oc2cc(O)ccc2cc1C(N)=O	+	3819	2	1	0	-1
Cc1cc[n+](-c2[nH]c(=O)sc2/C=N/NC([S-])=Nc2ccccc2)cc1C	-6	10995	-30	-1	-8	52*
CN(C(=O)c1cccc(NC(=O)Cc2ccc(NC(=O)C3CCCN(C(=O)C4CCCCC4)C3)cc2)c1)C1CCCCC1 (configuration not stated)	1	2883	-2	0	-6	3
CCn1c(CNC(=O)C2CCCCC2)cc2ccccc21	1	3413	-9	-1	11	3
O=C(NC(=S)NCCN1CCOCC1)c1cccc(Cl)c1	1	22268*	-2	-1	1	22
CCn1c(N)c(C(=O)NC2CCCCC2)sc1=S	0	8598	-19	-4	-4	43*
CCCCN(CC)CCCNC(=O)c1cc2cc3ccc(OC)cc3nc2o1	+	3329	-8	1	3	36*
CCC(OC(=O)CCc1nc2ccccc2[nH]c1=O)C(=O)c1ccccc1 (configuration not stated)	3	17407*	-8	-3	-4	21
COC(=O)C(C(=O)OC)=C(/C=C/N(C)C)N(C)C	-6	9659	4	0	5	38*
COc1ccc(/C=C2\SC(=O)N(CCn3cnnn3)C2=O)cc1	-2	2440	-2	0	1	38*
COc1ccc(NC(=O)c2c(C(F)(F)F)nn(C)c2SCc2ccccc2Cl)cc1	1	19414*	-1	2	1	-9
O=C1C=C(NCc2ccc(Cl)c(Cl)c2)C2(CCCCC2)O1	-1	5785	-2	-1	0	6
Cn1cnc(S(=O)(=O)Nc2ccc(Cl)c(C(F)(F)F)c2)c1	0	4043	-2	1	-2	3
CCOC(=O)N1CCC(Nc2c(-c3ccc(C)c(C)c3)c(=O)c2=O)CC1	-7	4680	-5	0	-6	33*
